Assay results reported in PMC12350791.

Biological target: PRPF8 (UniProt Q6P2Q9)
Experiment: cross-linking mass spectrometry
Details: DSBSO, in cells or nuclear extract, not told apart

EFTUD2, Q15029, sequence (Q15029 whole entry): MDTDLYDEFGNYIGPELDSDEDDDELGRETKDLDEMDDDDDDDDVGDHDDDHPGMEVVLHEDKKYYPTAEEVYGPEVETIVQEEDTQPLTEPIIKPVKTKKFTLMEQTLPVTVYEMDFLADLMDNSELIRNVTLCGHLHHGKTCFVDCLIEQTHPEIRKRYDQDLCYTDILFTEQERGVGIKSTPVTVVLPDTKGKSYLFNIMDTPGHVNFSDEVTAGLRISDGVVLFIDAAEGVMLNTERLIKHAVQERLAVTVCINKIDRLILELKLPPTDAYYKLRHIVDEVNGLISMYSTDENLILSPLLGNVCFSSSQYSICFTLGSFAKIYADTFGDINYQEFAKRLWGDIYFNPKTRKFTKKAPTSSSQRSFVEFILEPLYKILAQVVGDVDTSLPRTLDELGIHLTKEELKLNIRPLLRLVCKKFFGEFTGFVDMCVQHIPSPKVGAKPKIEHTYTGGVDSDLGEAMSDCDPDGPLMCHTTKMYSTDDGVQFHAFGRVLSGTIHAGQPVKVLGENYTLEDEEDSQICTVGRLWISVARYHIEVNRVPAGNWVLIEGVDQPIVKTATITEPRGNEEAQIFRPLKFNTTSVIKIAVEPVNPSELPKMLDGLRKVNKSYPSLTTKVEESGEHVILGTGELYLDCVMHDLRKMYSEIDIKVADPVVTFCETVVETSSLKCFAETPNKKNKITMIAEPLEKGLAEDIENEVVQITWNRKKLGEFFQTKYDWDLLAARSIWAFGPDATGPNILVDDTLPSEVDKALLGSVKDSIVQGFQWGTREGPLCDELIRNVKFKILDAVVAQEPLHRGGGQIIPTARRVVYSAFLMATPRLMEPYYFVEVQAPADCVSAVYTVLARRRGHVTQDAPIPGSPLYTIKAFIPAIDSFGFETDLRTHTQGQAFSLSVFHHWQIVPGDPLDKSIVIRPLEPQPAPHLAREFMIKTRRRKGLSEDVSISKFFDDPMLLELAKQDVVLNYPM
PLRG1, O43660, sequence (O43660 whole entry): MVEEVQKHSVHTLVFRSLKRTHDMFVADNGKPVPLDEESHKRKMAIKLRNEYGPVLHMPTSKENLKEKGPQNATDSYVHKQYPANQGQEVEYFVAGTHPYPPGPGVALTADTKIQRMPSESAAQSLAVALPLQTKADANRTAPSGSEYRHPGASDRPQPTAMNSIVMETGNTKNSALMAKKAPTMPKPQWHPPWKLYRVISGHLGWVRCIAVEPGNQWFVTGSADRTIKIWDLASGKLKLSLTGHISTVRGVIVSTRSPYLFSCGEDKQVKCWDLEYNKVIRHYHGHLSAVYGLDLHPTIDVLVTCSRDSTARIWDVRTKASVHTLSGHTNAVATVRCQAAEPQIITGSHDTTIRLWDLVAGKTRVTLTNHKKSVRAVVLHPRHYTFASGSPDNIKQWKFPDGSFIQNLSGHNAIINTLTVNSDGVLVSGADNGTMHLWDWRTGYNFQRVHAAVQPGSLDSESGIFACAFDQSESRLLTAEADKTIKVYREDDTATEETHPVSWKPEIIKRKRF
USP39, Q53GS9, sequence (Q53GS9 whole entry): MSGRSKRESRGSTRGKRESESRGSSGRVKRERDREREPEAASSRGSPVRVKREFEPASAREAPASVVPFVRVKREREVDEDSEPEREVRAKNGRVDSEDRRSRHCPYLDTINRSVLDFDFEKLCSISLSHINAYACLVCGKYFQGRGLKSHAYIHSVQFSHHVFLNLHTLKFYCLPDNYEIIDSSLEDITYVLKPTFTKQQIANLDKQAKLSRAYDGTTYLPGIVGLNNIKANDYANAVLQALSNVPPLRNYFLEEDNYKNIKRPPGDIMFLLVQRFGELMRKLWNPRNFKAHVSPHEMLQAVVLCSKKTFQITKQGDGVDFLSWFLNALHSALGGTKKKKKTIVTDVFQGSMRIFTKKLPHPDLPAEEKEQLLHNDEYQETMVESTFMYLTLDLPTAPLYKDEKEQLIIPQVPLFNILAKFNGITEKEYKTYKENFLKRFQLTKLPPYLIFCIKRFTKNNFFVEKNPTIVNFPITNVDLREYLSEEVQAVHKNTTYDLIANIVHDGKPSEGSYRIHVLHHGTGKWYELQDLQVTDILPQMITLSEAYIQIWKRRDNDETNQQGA

| Substance | cross-linked residues |
| --- | --- |
| PLRG1, O43660 | K320 - K666 |
| USP39, Q53GS9 | K508 - K983 |
| EFTUD2, Q15029 | K405 - K218 |
